Screening results as filed in PubChem BioAssay.
Sfp PPTase inh = inhibitors of Bacillus subtilis Sfp phosphopantetheinyl transferase; Biochemical Sfp PPTase activity, qHTS; Potency, µM, for inactives: largest response in the series, negative = inhibition, most hits filed as inhibitors; actives 3.5% (n = 310,000); AID 1490; Q9F4F7;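 note: the enzyme is Sfp with the accession as filed and its product quenches rhodamine fluorescence; 0% = enzyme reaction without inhibitor and -100% = no enzyme wells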
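Sfp 15 nM + cpd, 15 min RT; start w/ rhodamine-CoA 5 uM, BHQ-2-YbbR 12.5 uM (final); 50 mM Hepes pH 7.6, 10 mM MgCl2, 0.01% NP-40, 0.01% BSA; read 525/598 nm at 0 and 30 min.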
JMJD2A Tudor = blocks the human JMJD2A Tudor domain; O75164; AlphaScreen JMJD2A-Tudor / H3K4me3 peptide binding; Potency, µM (doses to about 114 µM), for the others: at the highest dose activity change, negative = inhibition, hits mostly inhibitors; actives 4.4% (n = 390,000); note: % is set by controls: 0 for no effect and ±100 for the full control effect; nearly all actives have a fitted effect of over 50% in size
Target sequence (O75164 whole entry, looked up, the tested form may be a part): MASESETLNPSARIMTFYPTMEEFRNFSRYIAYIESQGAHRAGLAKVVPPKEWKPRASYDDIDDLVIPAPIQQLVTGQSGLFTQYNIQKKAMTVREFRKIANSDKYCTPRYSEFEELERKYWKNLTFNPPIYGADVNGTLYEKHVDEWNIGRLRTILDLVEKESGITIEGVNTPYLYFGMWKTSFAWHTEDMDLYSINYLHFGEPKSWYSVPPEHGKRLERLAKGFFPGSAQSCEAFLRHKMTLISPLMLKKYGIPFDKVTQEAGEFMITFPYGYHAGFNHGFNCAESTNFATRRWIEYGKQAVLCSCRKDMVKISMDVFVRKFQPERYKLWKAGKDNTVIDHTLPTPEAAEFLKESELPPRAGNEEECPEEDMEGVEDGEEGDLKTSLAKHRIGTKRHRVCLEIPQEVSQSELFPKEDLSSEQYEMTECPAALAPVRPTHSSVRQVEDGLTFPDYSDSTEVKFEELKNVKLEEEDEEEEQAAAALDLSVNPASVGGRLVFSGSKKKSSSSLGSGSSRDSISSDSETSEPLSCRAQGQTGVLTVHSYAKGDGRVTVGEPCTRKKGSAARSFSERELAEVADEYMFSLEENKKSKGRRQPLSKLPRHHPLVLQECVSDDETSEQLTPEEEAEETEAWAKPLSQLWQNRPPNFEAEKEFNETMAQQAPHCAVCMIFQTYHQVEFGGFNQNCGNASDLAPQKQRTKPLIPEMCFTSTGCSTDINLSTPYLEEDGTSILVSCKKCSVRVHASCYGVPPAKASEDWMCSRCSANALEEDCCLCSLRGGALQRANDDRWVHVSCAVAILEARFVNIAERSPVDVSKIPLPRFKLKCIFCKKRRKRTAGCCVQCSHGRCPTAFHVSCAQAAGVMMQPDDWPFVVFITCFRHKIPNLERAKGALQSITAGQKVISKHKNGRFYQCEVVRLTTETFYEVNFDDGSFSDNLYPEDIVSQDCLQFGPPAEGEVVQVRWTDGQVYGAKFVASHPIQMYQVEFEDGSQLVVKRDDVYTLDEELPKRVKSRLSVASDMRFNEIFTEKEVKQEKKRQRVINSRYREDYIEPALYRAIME
G9a block = G9a (human) methyltransferase inhibition | G9a H3K9 monomethylation, AlphaScreen, 2 h | Q96KQ7 | actives 8.8% (n = 350,000) | Potency, µM (titrated, usually from 102 µM), for inactives: at the highest dose activity, negative = inhibition, actives largely listed as inhibitors; note: % is set by controls: 0 for no effect and ±100 for the full control effect; nearly all actives have a fitted effect of over 75% in size
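Enzyme 20 nM + cpd, 15 min RT; add b-H3K9 pep 500 nM / SAM 20 uM; 2 h RT; anti-H3K9me1 Ab 0.5 ug/mL + SA donor / anti-rabbit acceptor beads 20 ug/mL each, 10 min; AlphaScreen read.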
HP1b chromo inh = HP1-beta chromodomain-methylated histone interaction inhibition. actives 0.56% (n = 390,000). Potency, µM (series often up to 114 µM), for inactives: at the top dose activity change, negative = inhibition, most hits filed as inhibitors. P83916. AlphaScreen HP1-beta / biotin-H3K9me3 peptide binding; note: nearly all actives have a fitted effect of over 70% in size
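HP1-beta protein (50 nM final) preincubated 30 min at room temperature with biotinylated H3(1-18)K9me3 peptide (50 nM) in PBS pH 7.4, 0.01% Tween-20, then compound added for 30 min. AlphaScreen streptavidin donor/nickel chelate acceptor beads (10 ug/mL final), 30 min dark, luminescence read.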
PLK1 PBD inh = blocks phosphopeptide binding to human PLK1 polo-box domain; P53350; Plk1 PBD binding of FITC phosphopeptide, fluorescence polarization; Potency, µM, for the others: max response, negative = inhibition, actives largely listed as inhibitors; actives 2.8% (n = 360,000); note: series mostly up to about 57 µM; % is set by controls: 0 for no effect and ±100 for the full control effect; nearly all actives have a fitted effect of over 65% in size
BAZ2B block = inhibitors of human BAZ2B bromodomain; Potency, µM (top dose mostly 114 µM), for the others: at the highest dose activity change, negative = inhibition, actives largely listed as inhibitors; AlphaScreen BAZ2B-H3K14Ac peptide displacement; actives 4.4% (n = 360,000); AID 504333; note: % is set by controls: 0 for no effect and ±100 for the full control effect; nearly all actives have a fitted effect of over 60% in size
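BAZ2B 50 nM plus b-H3(5-23)K14Ac 50 nM, PBS pH 7.4/0.01% Tween-20, 30 min RT; compound added (max 110 uM), 30 min RT; streptavidin donor/Ni-chelate acceptor beads 10 ug/mL final, 20 min dark; AlphaScreen read.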
TbPYK inh = confirmation of Trypanosoma brucei pyruvate kinase inhibitors. actives 67% (n = 890). Potency, µM (titrated, usually from 76.9 µM), inactives show at the highest dose activity change, negative = inhibition, most hits filed as inhibitors. shares compounds with PLK1 PBD inh. recombinant TbPYK, Kinase-Glo ATP luminescence; note: % is set by controls: 0 for no effect and ±100 for the full control effect; nearly all actives have a fitted effect of over 70% in size
TbPYK ADP-Glo = TbPYK inhibition, orthogonal confirmation | AID 720584 | recombinant TbPYK, ADP-Glo luminescence, 60 min | Potency, µM (highest dose often 76.9 µM), for inactives: at the top dose activity change, negative = inhibition, usual class: inhibitors | actives 62% (n = 890) | shares compounds with PLK1 PBD inh; note: % is set by controls: 0 for no effect and ±100 for the full control effect; nearly all actives have a fitted effect of over 75% in size
The depositor's hits bear a star; [ ] = another dose, or the depositor's remark. An excerpt weighted towards active compounds, which were near 12% of everything screened. Calls come from the whole dose curve; as a rule, active = well fitted curve in the direction sought with a large enough effect; inconclusive = small, poorly fitted or top-dose-only effect, or another doubt; inactive = no such curve, though single readings can be large; an effect the other way counts as inactive or inconclusive. Potency is the fitted concentration of half-maximal effect.

`COc1ccc(/C=C2\SC(c3ccc(C)cc3)=NC2=O)cc1OC` gave Sfp PPTase inh inconclusive, JMJD2A Tudor 28.2µM*, G9a block 2.24µM*, HP1b chromo inh 20µM*, PLK1 PBD inh -19.9%, BAZ2B block -18.6%, TbPYK inh 35.5µM* and TbPYK ADP-Glo 10µM*.
`CC(C)C1Nc2ccc(C(=O)O)cc2C2C=CCC21` (stereo unspecified) gave Sfp PPTase inh 28.2µM*, JMJD2A Tudor 31.6µM*, G9a block 10µM*, HP1b chromo inh inconclusive, PLK1 PBD inh inconclusive, BAZ2B block 79.4µM*, TbPYK inh inconclusive and TbPYK ADP-Glo inconclusive.
`Nc1nnc(CC(c2ccccc2)c2ccccc2)s1` gave Sfp PPTase inh 4.1%, JMJD2A Tudor -19.1%, G9a block -1.6%[59 µM], HP1b chromo inh 8.9%, PLK1 PBD inh -4.4% and BAZ2B block -7.5%.
For O=C1CC(=O)Nc2cc(S(=O)(=O)Nc3ccc(F)cc3Cl)ccc2N1 the results were Sfp PPTase inh 18.9%, JMJD2A Tudor -18.3%, G9a block -3.7%, HP1b chromo inh 40.9%, PLK1 PBD inh -13.8% and BAZ2B block -2.7%.
For COc1ccc(NC(=O)CSc2n[nH]c(-c3ccccc3)n2)cc1S(N)(=O)=O the results were JMJD2A Tudor -18.8%, G9a block 32.1%[12.7 µM], HP1b chromo inh 13.3%, PLK1 PBD inh -8.8% and BAZ2B block 9.2%.
Cc1ccc(/C=C2\C(=O)Nc3ccccc32)o1 was read as Sfp PPTase inh 15.8µM*, JMJD2A Tudor 44.7µM*, G9a block 8.91µM*, HP1b chromo inh 44.7µM*, PLK1 PBD inh -18.8%, BAZ2B block 39.8µM*, TbPYK inh inconclusive and TbPYK ADP-Glo inconclusive.
COc1ccc(/C=C2/SC(c3ccc(C)cc3)=NC2=O)cc1OC was read as Sfp PPTase inh 31.6µM*, JMJD2A Tudor 50.1µM*, G9a block 2.82µM*, HP1b chromo inh inconclusive, PLK1 PBD inh -13.4%, BAZ2B block -32.2%, TbPYK inh inconclusive and TbPYK ADP-Glo 15.8µM*.
`CCOC(=O)CSc1nnc(Cc2ccc(OC)cc2)n1-c1ccccc1` gave Sfp PPTase inh 1.7%, JMJD2A Tudor 44.7µM*, G9a block 7.94µM*, HP1b chromo inh 34.4%, PLK1 PBD inh -2.1%, BAZ2B block 7.7%, TbPYK inh 3.16µM* and TbPYK ADP-Glo 5.01µM*.
For CN(C)c1ccc(/C=N/NC(=O)C2COc3ccccc3O2)o1 (stereo unspecified) the results were Sfp PPTase inh inconclusive, JMJD2A Tudor -9.7%, G9a block inconclusive, HP1b chromo inh 22.0%, PLK1 PBD inh -15.1%, BAZ2B block -7.0%, TbPYK inh inconclusive and TbPYK ADP-Glo 35.5µM*.
For NS(=O)(=O)c1ccc(CCNC(=O)c2cncc(Br)c2)cc1 the results were Sfp PPTase inh 20.5%, JMJD2A Tudor inconclusive, G9a block 15.0%[59 µM], HP1b chromo inh inconclusive, PLK1 PBD inh 2.99µM*, BAZ2B block 9.0%, TbPYK inh 4.2% and TbPYK ADP-Glo -1.9%.
NC(=O)c1sc2nc(N3CCOCC3)c3c(c2c1N)CCCC3 was read as Sfp PPTase inh 44.7µM*, JMJD2A Tudor inconclusive, G9a block 70.8µM*, HP1b chromo inh -7.1%, PLK1 PBD inh 26.7µM*, BAZ2B block inconclusive, TbPYK inh 11.2µM* and TbPYK ADP-Glo 10µM*.
